{"source": "the supplement of paper PMC4206461", "data": [{"tested_on": "Pseudomonas aeruginosa PA14 wild type", "experiment": "respiration area under curve with compound as sole nitrogen source, 24 h (OmniLog AUC (arbitrary units)); higher = more respiration / better utilisation as nitrogen source, active = 2000 or more", "protocol": "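Biolog Phenotype MicroArray plates PM6-PM8: each di/tripeptide is the sole nitrogen source (IF-0 medium with succinate/ferric citrate and dye mix A). Tetrazolium reduction was read in the OmniLog every 15 min for 24 h at 37°C and summarised as area under the respiration curve (arbitrary units). The paper counts values below 2000 as no respiration and above 8000 as solid respiration. Replicate datasets are averaged.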", "values": [{"compound": "N[C@@H](Cc1ccc(O)cc1)C(=O)NCC(=O)O", "note": "(plate: PM7)", "respiration area under curve": "9630 (active)"}, {"compound": "N[C@@H](CO)C(=O)N[C@@H](Cc1ccccc1)C(=O)O", "note": "(plate: PM7)", "respiration area under curve": "7090 (active)"}, {"compound": "N[C@@H](Cc1c[nH]c2ccccc12)C(=O)N[C@@H](CO)C(=O)O", "note": "(plate: PM7)", "respiration area under curve": "4810 (active)"}, {"compound": "CC(C)C[C@H](N)C(=O)N[C@@H](CCCN=C(N)N)C(=O)O", "note": "(plate: PM6)", "respiration area under curve": "10200 (active)"}, {"compound": "N[C@@H](CO)C(=O)NCC(=O)O", "note": "(plate: PM7)", "respiration area under curve": "8430 (active)"}, {"compound": "C[C@@H](O)[C@H](N)C(=O)N[C@@H](CO)C(=O)O", "note": "(plate: PM8)", "respiration area under curve": "7920 (active)"}, {"compound": "CC[C@H](C)[C@H](N)C(=O)N[C@@H](CC(C)C)C(=O)O", "note": "(plate: PM8)", "respiration area under curve": "6290 (active)"}, {"compound": "NC(N)=NCCC[C@H](NC(=O)[C@@H]1CCCN1)C(=O)O", "note": "(plate: PM8)", "respiration area under curve": "12100 (active)"}, {"compound": "CC(C)C[C@@H](N)C(=O)N[C@H](CC(C)C)C(=O)O", "note": "(plate: PM8)", "respiration area under curve": "0 (inactive)"}, {"compound": "CSCC[C@H](NC(=O)CN)C(=O)O", "note": "(plate: PM6)", "respiration area under curve": "327 (inactive)"}, {"compound": "NCC(=O)N[C@@H](CC(N)=O)C(=O)O", "note": "(plate: PM8)", "respiration area under curve": "14700 (active)"}, {"compound": "CC(C)C[C@H](NC(=O)[C@@H](N)Cc1ccc(O)cc1)C(=O)O", "note": "(plate: PM7)", "respiration area under curve": "7880 (active)"}, {"compound": "CC(C)[C@H](N)C(=O)N[C@@H](C)C(=O)O", "note": "(plate: PM8)", "respiration area under curve": "6590 (active)"}, {"compound": "NCC(=O)NCC(=O)N[C@@H](Cc1ccccc1)C(=O)O", "note": "(plate: PM8)", "respiration area under curve": "9740 (active)"}, {"compound": "CC(C)[C@H](NC(=O)[C@@H](N)CCC(=O)O)C(=O)O", "note": "(plate: PM6)", "respiration area under curve": "5390 (active)"}, {"compound": "CC(C)[C@H](N)C(=O)N1CCC[C@H]1C(=O)O", "note": "(plate: PM8)", "respiration area under curve": "12700 (active)"}, {"compound": "O=C(O)[C@@H]1CCCN1C(=O)[C@@H]1CCCN1", "note": "(plate: PM7)", "respiration area under curve": "10500 (active)"}, {"compound": "CC[C@H](C)[C@H](N)C(=O)N[C@@H](C)C(=O)O", "note": "(plate: PM6)", "respiration area under curve": "5290 (active)"}, {"compound": "C[C@H](NC(=O)CNC(=O)CN)C(=O)O", "note": "(plate: PM8)", "respiration area under curve": "11300 (active)"}, {"compound": "CC(C)[C@H](NC(=O)[C@@H](N)Cc1c[nH]c2ccccc12)C(=O)O", "note": "(plate: PM8)", "respiration area under curve": "3080 (active)"}, {"compound": "C[C@H](NC(=O)[C@@H](N)[C@@H](C)O)C(=O)O", "note": "(plate: PM7)", "respiration area under curve": "10500 (active)"}, {"compound": "CC(C)C[C@H](N)C(=O)NCC(=O)O", "note": "(plate: PM6)", "respiration area under curve": "8220 (active)"}, {"compound": "CC[C@H](C)[C@H](NC(=O)CN)C(=O)O", "note": "(plate: PM8)", "respiration area under curve": "7100 (active)"}, {"compound": "NCC(=O)N[C@@H](Cc1ccc(O)cc1)C(=O)O", "note": "(plate: PM6)", "respiration area under curve": "2560 (active)"}, {"compound": "NCC(=O)N[C@@H](Cc1c[nH]c2ccccc12)C(=O)O", "note": "(plate: PM6)", "respiration area under curve": "755 (inactive)"}, {"compound": "C[C@H](NC(=O)[C@@H]1CCCN1)C(=O)O", "note": "(plate: PM7)", "respiration area under curve": "8890 (active)"}, {"compound": "NC(=O)CC[C@H](NC(=O)[C@@H](N)CO)C(=O)O", "note": "(plate: PM8)", "respiration area under curve": "9860 (active)"}, {"compound": "C[C@H](N)C(=O)N[C@@H](Cc1c[nH]c2ccccc12)C(=O)O", "note": "(plate: PM6)", "respiration area under curve": "4490 (active)"}, {"compound": "CC(C)C[C@H](NC(=O)[C@@H](N)CC(=O)O)C(=O)O", "note": "(plate: PM6)", "respiration area under curve": "2690 (active)"}, {"compound": "NC(=O)CC[C@H](NC(=O)[C@@H]1CCCN1)C(=O)O", "note": "(plate: PM7)", "respiration area under curve": "9790 (active)"}, {"compound": "CC[C@H](C)[C@H](NC(=O)[C@@H](N)CC(C)C)C(=O)O", "note": "(plate: PM6)", "respiration area under curve": "6260 (active)"}, {"compound": "N[C@@H](Cc1ccc(O)cc1)C(=O)N[C@@H](Cc1c[nH]c2ccccc12)C(=O)O", "note": "(plate: PM7)", "respiration area under curve": "3280 (active)"}, {"compound": "C[C@@H](O)[C@H](N)C(=O)N[C@@H](CC(=O)O)C(=O)O", "note": "(plate: PM8)", "respiration area under curve": "5680 (active)"}, {"compound": "N[C@@H](Cc1c[nH]c2ccccc12)C(=O)N[C@@H](CC(=O)O)C(=O)O", "note": "(plate: PM7)", "respiration area under curve": "446 (inactive)"}, {"compound": "NCC(=O)N[C@@H](Cc1ccccc1)C(=O)O", "note": "(plate: PM6)", "respiration area under curve": "2760 (active)"}, {"compound": "C[C@H](N)C(=O)N1CCC[C@H]1C(=O)O", "note": "(plate: PM6)", "respiration area under curve": "12000 (active)"}, {"compound": "C[C@@H](O)[C@H](N)C(=O)N[C@@H](CCC(=O)O)C(=O)O", "note": "(plate: PM7)", "respiration area under curve": "7240 (active)"}, {"compound": "C[C@@H](O)[C@H](N)C(=O)N1CCC[C@H]1C(=O)O", "note": "(plate: PM7)", "respiration area under curve": "13000 (active)"}, {"compound": "CC(C)[C@H](NC(=O)[C@@H](N)Cc1ccc(O)cc1)C(=O)O", "note": "(plate: PM8)", "respiration area under curve": "7430 (active)"}, {"compound": "CC(C)C[C@H](N)C(=O)N[C@@H](CC(N)=O)C(=O)O", "note": "(plate: PM8)", "respiration area under curve": "12400 (active)"}]}]}
